Screening results deposited in PubChem BioAssay by National Center for Advancing Translational Sciences (NCATS).
AmpC no deterg – inhibitors of E. coli AmpC beta-lactamase without detergent | P00811 | AmpC nitrocefin hydrolysis, absorbance 480 nm, 0.0001% Triton | Potency, µM (doses to about 57.1 µM), for the others: top-dose activity change, negative = inhibition, usual class: inhibitors | actives 0.52% (n = 330,000) | AID 485341;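 note: potency is the fitted concentration of half-maximal effect; plate controls were no compound for no effect and no enzyme for full effect; nearly all actives have a fitted effect of over 20% in size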
Target sequence (P00811 whole entry, looked up): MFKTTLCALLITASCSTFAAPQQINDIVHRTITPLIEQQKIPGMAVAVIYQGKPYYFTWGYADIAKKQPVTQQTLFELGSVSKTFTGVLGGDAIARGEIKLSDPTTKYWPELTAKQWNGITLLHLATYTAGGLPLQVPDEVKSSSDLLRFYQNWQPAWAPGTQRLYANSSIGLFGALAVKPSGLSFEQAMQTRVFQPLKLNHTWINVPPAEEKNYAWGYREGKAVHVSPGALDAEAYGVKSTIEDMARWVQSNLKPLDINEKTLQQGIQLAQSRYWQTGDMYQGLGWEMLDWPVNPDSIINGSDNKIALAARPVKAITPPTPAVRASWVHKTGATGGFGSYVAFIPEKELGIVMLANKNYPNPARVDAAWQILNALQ
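AmpC (5.3 nM in the dispensed reagent) in 20 mM phosphate pH 7.0 with 0.01% (detergent screen) or 0.0001% Triton X-100 was preincubated with compounds for 15 min at room temperature. Nitrocefin was then added from an 800 uM solution, and hydrolysis was followed at 480 nm.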
HCV inhibitor – HCV inhibition; Potency, µM (titrated, usually from 41.8 µM), for inactives: at the highest dose activity change, negative = inhibition, usual class: inhibitors; actives 3.4% (n = 340,000); Huh7.5.1 HCVcc-Cre infection, luciferase reporter, 44 h; note: potency is the fitted concentration of half-maximal effect
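Reporter virus HCVcc-Cre (~0.5 moi) infects cells exposed to compound; seeding density 1,000 cells/well with 4 h settling beforehand. Luminescence, 15 sec read, taken 44 h post-infection following a 15 min RT substrate incubation.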
HCMV antiviral – blocks human cytomegalovirus replication. HFF cells, HCMV-luciferase reporter, 72 h; active compounds read low. activity change, negative = inhibition, % at 57.5 µM. actives 4.5% (n = 410,000); in the data active = activity change below about -60%; inconclusive = no clear call, values can overlap the other calls; inactive = above about -39%
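Two-dose cell screen: HFF monolayers treated with compounds and infected with luciferase-expressing HCMV at 1 PFU/cell, 72 h at 37C, then lysed for luciferase measurement.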
FMDV inh – foot and mouth disease virus antiviral activity | AID 1159524 | FMDV antiviral cell-based qHTS | actives 1.2% (n = 410,000) | Potency, µM (top dose mostly 57.9 µM), inactives show at the highest dose activity change, negative = inhibition, usual class: inhibitors; calls by dose curve; tested in HEK293T cells; note: read-out not given here; potency is the fitted concentration of half-maximal effect; nearly all actives have a fitted effect of over 45% in size
AmpC detergent – AmpC beta-lactamase inhibition with detergent present; P00811; AmpC hydrolysis of nitrocefin, absorbance 480 nm, 0.01% Triton; Potency, µM (doses to about 114 µM), for inactives: at the highest dose activity change, negative = inhibition, most hits filed as inhibitors; actives 0.041% (n = 370,000); AID 485294;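 note: potency is the fitted concentration of half-maximal effect; 0% = no-compound wells and -100% = no-enzyme wells; nearly all actives have a fitted effect of over 25% in size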
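20 mM phosphate pH 7.0 + 0.01% (detergent screen) or 0.0001% Triton X-100; 5.3 nM AmpC reagent; cpd preinc 15 min RT; nitrocefin (800 uM stock) to start; A480 q20 s × 4 min; Activity was normalised to no-enzyme and no-compound control wells.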
Starred values were filed as active, the others as inactive; ? = inconclusive; . = not tested or not shown; [ ] = another dose, or the depositor's remark. Sampled rows, rich in hits. Any-hit rate of the full collection: about 7.3%. Unless noted, calls come from the whole dose curve; as a rule, active = well fitted curve in the direction sought with a large enough effect; inconclusive = small, poorly fitted or top-dose-only effect, or another doubt; inactive = no such curve, though single readings can be large; an effect the other way counts as inactive or inconclusive. Unless noted, % is set by controls: 0 for no effect and ±100 for the full control effect.

SMILES	AmpC no deterg	HCV inhibitor	HCMV antiviral	FMDV inh	AmpC detergent
COc1ccc(C(=O)NCc2ccc3c(c2)CCN3C(C)=O)cc1OC	.	.	46	6%	-4%
COc1ccccc1-c1sc2cc3c(cc2c1C#Cc1cncn1C)OCO3	23%	0.89µM*	25	?	.
Fc1ccccc1N1CCN(c2nc(-c3cccs3)nc3ccccc23)CC1	-13%	?	-28	?	-6%
Cc1cc(C(=O)CSc2nc3ccccc3o2)c(C)n1CC1CCCO1 (stereo not drawn)	-1%	?	-70*	?	-3%
COc1ccc(NC(=O)CCc2c(C)nc3cc(-c4cccc(F)c4)nn3c2C)cc1Cl	.	.	-31	-30%	-6%
CC(C)CNS(=O)(=O)c1ccc(CCC(=O)N2CCN(Cc3ccc4c(c3)OCO4)CC2)cc1	117%	?	?	?	-2%
CC1(C)Cc2c(sc(NC(=O)c3ccc(C(=O)c4ccccc4)cc3)c2C(N)=O)C(C)(C)N1	181%	?	-100*	-29%	-2%
c1ccc(Nc2nc(NCC3CCCO3)c3ccccc3n2)cc1 (stereo not drawn)	-16%	7.1µM*	?	28µM*	-1%
O=C(COc1ccccc1Cl)NCC(c1cccs1)N1CCOCC1 (stereo not drawn)	49%	?	?	-19%	?
Cc1ccc2nc(-c3ccccc3Cl)cc(C(=O)Nc3cc(C)on3)c2c1	12%	13µM*	-39	?	?
COc1cc(/C=C2\CC/C(=C\c3cc(OC)c(O)c(OC)c3)C2=O)cc(OC)c1O	39%	?	-98*	22µM*	?
CN(C(=O)c1cccc(NC(=O)Cc2cccc(NC(=O)C3CCN(C(=O)c4ccccc4)CC3)c2)c1)C1CCCC1	.	12%[8.37 µM]	6	-10%	.
NC(=O)c1cc2ccc(O)cc2oc1=Nc1ccccc1	-28%	13%	-82*	4%	-16%
COc1ccccc1NS(=O)(=O)c1cccc(NC(=O)c2cc3ccccc3oc2=O)c1	-30%	6%	4	44%	-3%
COc1ccc2c(c1)[C@@H](NC(C)=O)[C@H](C)[C@@H](c1ccccc1)N2C(C)=O	.	.	-5	.	.
COc1cccc(CN(C)C(=O)CNC(=O)c2ccc(-c3ccccc3)cc2)c1OC	50%	3.2µM*	-71*	?	-1%
CSc1nc(O)c(C(c2ccc(O)cc2)c2c(O)nc(SC)[nH]c2=O)c(=O)[nH]1	-8%	13%	-69*	-6%	-4%
COc1cccc(CN(C)CC(=O)Nc2sc3c(c2C#N)CCC3)c1OC	-4%[11.4 µM]	?	-38	3%	?
Cc1cc(C)cc(NC(=O)CSc2ccc(-c3ccccn3)nn2)c1	-5%	13µM*	-1	-16%	1%
Cc1ccc(/C=C/C(=O)OCC(=O)Nc2ccccc2Sc2ccccc2)cc1	-15%	24%	-22	-9%	-7%
COc1ccccc1C(CNC(=O)CNC(=O)c1ccccc1Cl)N1CCCC1 (stereo not drawn)	-12%	-10%	-101*	-11%	-3%
O=C(CCC1N=C2c3ccccc3N=C(SCc3ccccc3F)N2C1=O)NCc1ccc(F)cc1 (stereo not drawn)	.	.	31	-15%	-1%
CCOc1ccc(C(=O)Nc2ccc(N3CCN(C(C)=O)CC3)cc2)cc1[N+](=O)[O-]	26%	-18%	-33	-25%	-7%
Cc1cc2cc(CN(CC3CCCO3)C(=S)NCc3ccco3)c(=O)[nH]c2cc1C (stereo not drawn)	75%	-14%	-23	-19%	-12%
COc1ccccc1NC(=O)CSc1nnc2c3ccccc3n(C(C)C)c2n1	.	.	-61*	?	-11%
SMILES	AmpC no deterg	HCV inhibitor	HCMV antiviral	FMDV inh	AmpC detergent
COC(=O)C1=C(c2cccc(OCc3ccccc3)c2)C[C@@H]2CC[C@H]1N2C(=O)NCc1ccc(C(C)(C)C)cc1	-9%	25µM*	-17	-10%	7%
COC(=O)COc1ccc(/C=N/NC(=O)CN(c2ccccc2OC)S(=O)(=O)c2ccccc2)cc1	-14%	?	-100*	?	0%
COc1ccc(NCc2cc3cc4c(cc3n(CC(=O)Nc3ccc(C)c(C)c3)c2=O)OCO4)cc1	.	.	1	8%	-4%
CCc1ccc(NCc2ccc(OC)c(Cn3ccnc3)c2)cc1	16%	?	-64*	?	?
COCCCN1C(=O)c2ccc(C(=O)Nc3ccccc3OC)cc2C1=O	-14%	6%	5	-18%	-7%
COc1ccc(S[C@]2(C(=O)NCC(F)(F)F)CC(=O)N[C@@H]2c2ccc(OC)cc2)cc1	.	.	1	.	.
